Assay results taken from ChEMBL document CHEMBL5598561, “ASAP - In vitro binding kinetics” (2024).

Target: Nonstructural protein 3 (Zika virus) (UniProt A0A024AXB9)
Sequence (A0A024AXB9 as listed by the source): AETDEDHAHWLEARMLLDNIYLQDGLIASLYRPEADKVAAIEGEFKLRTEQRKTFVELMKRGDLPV

With `CC(=O)Nc1cc(Br)cc(C(=O)Nc2ccc3c(c2)CNC3)c1` as the molecule, how does the pKD (PRVABC59, Concentration 10.0 uM, Immobilization level 3900.0 pg/mm2, Rmax 40.0 pg/mm2, ka 607998.487 M-1s-1, kd 0.155 1/s) read?
Its pKD is 6.59.

And the pKD (PRVABC59, Concentration 10.0 uM, Immobilization level 4900.0 pg/mm2, Rmax 52.0 pg/mm2, ka 391367.264 M-1s-1, kd 0.17 1/s)?
Its pKD is 6.36.

What about the pKD (PRVABC59, Concentration 10.0 uM, Immobilization level 5500.0 pg/mm2, Rmax 55.0 pg/mm2, ka 425641.507 M-1s-1, kd 0.187 1/s) of the same molecule?
The pKD was 6.36.

What about the pKD (PRVABC59, Concentration 10.0 uM, Immobilization level 10000.0 pg/mm2, Rmax 42.0 pg/mm2, ka 618288.109 M-1s-1, kd 0.171 1/s) of the same molecule?
Its pKD is 6.56.

And the pKD (PRVABC59, Concentration 10.0 uM, Immobilization level 12000.0 pg/mm2, Rmax 74.0 pg/mm2, ka 318554.659 M-1s-1, kd 0.182 1/s)?
The pKD was 6.24.

And the pKD (PRVABC59, Concentration 10.0 uM, Immobilization level 13000.0 pg/mm2, Rmax 61.0 pg/mm2, ka 520517.585 M-1s-1, kd 0.161 1/s)?
The pKD was 6.51.

Which pKD (PRVABC59, Concentration 10.0 uM, Immobilization level 3900.0 pg/mm2, Rmax 27.0 pg/mm2, ka 296746.451 M-1s-1, kd 1.513 1/s) does the source give for `N[C@H]1CCCc2ccc(NC(=O)c3cc(Cl)cc4[nH]ncc34)cc21` here?
Its pKD is 5.29.

And the pKD (PRVABC59, Concentration 10.0 uM, Immobilization level 4900.0 pg/mm2, Rmax 56.0 pg/mm2, ka 115778.511 M-1s-1, kd 1.284 1/s)?
Its pKD is 4.96.

What about the pKD (PRVABC59, Concentration 10.0 uM, Immobilization level 5500.0 pg/mm2, Rmax 46.0 pg/mm2, ka 170057.868 M-1s-1, kd 1.305 1/s) of the same molecule?
The pKD was 5.12.

What about the pKD (PRVABC59, Concentration 10.0 uM, Immobilization level 10000.0 pg/mm2, Rmax 44.0 pg/mm2, ka 295859.47 M-1s-1, kd 1.578 1/s) of the same molecule?
The pKD was 5.27.

And the pKD (PRVABC59, Concentration 10.0 uM, Immobilization level 12000.0 pg/mm2, Rmax 41.0 pg/mm2, ka 173417.805 M-1s-1, kd 0.975 1/s)?
The pKD was 5.25.

And the pKD (PRVABC59, Concentration 10.0 uM, Immobilization level 13000.0 pg/mm2, Rmax 62.0 pg/mm2, ka 213953.785 M-1s-1, kd 1.191 1/s)?
Its pKD is 5.25.

Which results are given for `NCc1ccc(NC(=O)c2cc(Cl)cc3[nH]ncc23)cc1`?
pKD (PRVABC59, Concentration 10.0 uM, Immobilization level 3900.0 pg/mm2, Rmax 39.0 pg/mm2, ka 344993.29 M-1s-1, kd 2.713 1/s): 5.11; pKD (PRVABC59, Concentration 10.0 uM, Immobilization level 4900.0 pg/mm2, Rmax 52.0 pg/mm2, ka 210233.557 M-1s-1, kd 2.157 1/s): 4.99; pKD (PRVABC59, Concentration 10.0 uM, Immobilization level 5500.0 pg/mm2, Rmax 46.0 pg/mm2, ka 296422.165 M-1s-1, kd 2.251 1/s): 5.12; pKD (PRVABC59, Concentration 10.0 uM, Immobilization level 10000.0 pg/mm2, Rmax 40.0 pg/mm2, ka 241734.917 M-1s-1, kd 1.766 1/s): 5.14; pKD (PRVABC59, Concentration 10.0 uM, Immobilization level 12000.0 pg/mm2, Rmax 57.0 pg/mm2, ka 217368.509 M-1s-1, kd 1.551 1/s): 5.15; pKD (PRVABC59, Concentration 10.0 uM, Immobilization level 13000.0 pg/mm2, Rmax 45.0 pg/mm2, ka 247269.193 M-1s-1, kd 1.32 1/s): 5.27

Which pKD (PRVABC59, Concentration 1.0 uM, Immobilization level 3900.0 pg/mm2, Rmax 43.0 pg/mm2, ka 266866.495 M-1s-1, kd 1.179 1/s) does the source give for `N#Cc1cc(C(=O)Nc2ccc3c(c2)CNC3)cc(C(F)(F)F)c1` here?
Its pKD is 5.36.

What about the pKD (PRVABC59, Concentration 10.0 uM, Immobilization level 4900.0 pg/mm2, Rmax 32.0 pg/mm2, ka 534169.763 M-1s-1, kd 0.781 1/s) of the same molecule?
Its pKD is 5.84.

What about the pKD (PRVABC59, Concentration 10.0 uM, Immobilization level 5500.0 pg/mm2, Rmax 33.0 pg/mm2, ka 604018.636 M-1s-1, kd 0.866 1/s) of the same molecule?
The pKD was 5.84.

And the pKD (PRVABC59, Concentration 10.0 uM, Immobilization level 10000.0 pg/mm2, Rmax 37.0 pg/mm2, ka 362843.113 M-1s-1, kd 0.996 1/s)?
The pKD was 5.56.

And the pKD (PRVABC59, Concentration 10.0 uM, Immobilization level 12000.0 pg/mm2, Rmax 65.0 pg/mm2, ka 232125.016 M-1s-1, kd 0.861 1/s)?
The pKD was 5.43.

And the pKD (PRVABC59, Concentration 10.0 uM, Immobilization level 13000.0 pg/mm2, Rmax 45.0 pg/mm2, ka 383567.228 M-1s-1, kd 0.798 1/s)?
Its pKD is 5.68.

With `CCNCc1ccc(NC(=O)c2cc(Cl)cc3[nH]ncc23)cc1` as the molecule, how does the pKD (PRVABC59, Concentration 10.0 uM, Immobilization level 3900.0 pg/mm2, Rmax 49.0 pg/mm2, ka 254831.951 M-1s-1, kd 6.984 1/s) read?
The pKD was 4.56.

What about the pKD (PRVABC59, Concentration 10.0 uM, Immobilization level 4900.0 pg/mm2, Rmax 79.0 pg/mm2, ka 107155.284 M-1s-1) of the same molecule?
Its pKD is 4.35.

What about the pKD (PRVABC59, Concentration 10.0 uM, Immobilization level 5500.0 pg/mm2, Rmax 69.0 pg/mm2, ka 175345.198 M-1s-1) of the same molecule?
The pKD was 4.55.

And the pKD (PRVABC59, Concentration 10.0 uM, Immobilization level 12000.0 pg/mm2, Rmax 35.0 pg/mm2, ka 320872.936 M-1s-1, kd 4.693 1/s)?
Its pKD is 4.83.

What does the source list for `NCc1ccc(NC(=O)c2cc(Cl)cc3[nH]ncc23)cc1F`?
pKD (PRVABC59, Concentration 10.0 uM, Immobilization level 3900.0 pg/mm2, Rmax 23.0 pg/mm2, ka 241912.451 M-1s-1, kd 2.753 1/s): 4.94; pKD (PRVABC59, Concentration 10.0 uM, Immobilization level 4900.0 pg/mm2, Rmax 19.0 pg/mm2, ka 418363.843 M-1s-1, kd 3.02 1/s): 5.14; pKD (PRVABC59, Concentration 10.0 uM, Immobilization level 5500.0 pg/mm2, Rmax 22.0 pg/mm2, ka 268076.557 M-1s-1, kd 2.711 1/s): 5; pKD (PRVABC59, Concentration 10.0 uM, Immobilization level 12000.0 pg/mm2, Rmax 15.0 pg/mm2, ka 138303.314 M-1s-1, kd 1.565 1/s): 4.95; pKD (PRVABC59, Concentration 10.0 uM, Immobilization level 13000.0 pg/mm2, Rmax 64.0 pg/mm2, ka 32485.569 M-1s-1, kd 2.272 1/s): 4.16
